# Rows were chosen to be rich in hits. Some 0.9% of all compounds tested hit in one or more screens of this group.
# SRC3 TRFRET art – TR-FRET detection interference compounds, artefact control for PPARgamma SRC-3 recruitment agonists, biochemical, TR-FRET ratio | TR-FRET artefact counter-screen, PPARgamma/SRC-3 format; hits give high values | TR-FRET ratio at 8 µM | 99,000 tested, 0.39% active
# SRC2 TRFRET art – TR-FRET signal artefacts, primary screen, artefact control for PPARgamma SRC-2 agonist project, biochemical. 200,000 tested, 0.4% active. AID 1049, 2008. TR-FRET artefact counter-screen; hits give high values. TR-FRET ratio at 8 µM
# SRC1 TRFRET art – TR-FRET detection interference compounds, primary screen, artefact control for PPARgamma SRC-1 recruitment agonists, biochemical, TR-FRET emission ratio. TR-FRET detection artefact counter-screen; hits give high values. TR-FRET ratio at 8 µM. 99,000 tested, 0.34% active; in the data active = TR-FRET ratio above about 2300
# PPARg SRC1 recr – PPARgamma agonists recruiting SRC-1 coactivator, primary screen, biochemical; PPARgamma-SRC-1 coactivator recruitment biochemical assay; activation, % at 8 µM; AID 631, 2007; Peroxisome proliferator-activated receptor gamma (Homo sapiens), P37231; 200,000 tested, 0.41% active; in the data active = activation above about 19%;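 also: 0% = DMSO and 100% = reference agonist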
# Target sequence (P37231 whole entry, looked up): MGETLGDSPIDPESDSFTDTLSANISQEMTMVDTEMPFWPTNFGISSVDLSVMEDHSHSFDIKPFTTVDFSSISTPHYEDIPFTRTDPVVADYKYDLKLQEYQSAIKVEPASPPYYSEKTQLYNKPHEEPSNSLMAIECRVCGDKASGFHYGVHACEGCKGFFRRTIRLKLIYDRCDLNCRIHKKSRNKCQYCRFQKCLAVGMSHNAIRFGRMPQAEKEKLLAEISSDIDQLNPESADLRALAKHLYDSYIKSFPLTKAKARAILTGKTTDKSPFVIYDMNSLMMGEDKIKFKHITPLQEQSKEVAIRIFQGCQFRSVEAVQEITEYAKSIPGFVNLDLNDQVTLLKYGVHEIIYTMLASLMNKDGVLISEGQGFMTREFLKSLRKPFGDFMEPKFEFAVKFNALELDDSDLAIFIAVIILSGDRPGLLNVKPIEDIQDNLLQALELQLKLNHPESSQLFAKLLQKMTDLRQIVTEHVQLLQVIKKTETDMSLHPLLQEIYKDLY
# PPARg SRC-3 ag – PPARgamma agonists recruiting SRC-3 coactivator, primary screen, biochemical; activation, % at 8 µM; Peroxisome proliferator-activated receptor gamma (Homo sapiens), P37231; AID 731, 2007; 200,000 tested, 0.26% active; biochemical PPARgamma/SRC-3 coactivator recruitment assay; in the data active = activation above about 23%;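 also: 0% = DMSO and 100% = reference agonist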
# PPARg SRC2 recr – agonists of PPARg-SRC-2 recruitment, primary screen, biochemical, HTS. Peroxisome proliferator-activated receptor gamma (Homo sapiens), P37231. PPARgamma LBD-SRC-2 recruitment. activation, % at 8 µM. 200,000 tested, 0.34% active. AID 1032, 2008; in the data active = activation above about 22%;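 also: 0% = vehicle and 100% = reference agonist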
# Numbers without * were called inactive; · = not tested or not shown. Rule as the data show it, unless noted: active = TR-FRET ratio above about 2000; inactive = the rest.
SMILES,SRC3 TRFRET art,SRC2 TRFRET art,SRC1 TRFRET art,PPARg SRC1 recr,PPARg SRC-3 ag,PPARg SRC2 recr
O=C(Nc1nnc(C(F)(F)F)s1)c1ccc(Br)s1,2443*,2104*,2300,18.1,14.5,21.5
CC(C)c1ccc(-c2c(C#N)c(N)nc3c2CCCCC3)cc1,·,1630,·,3.8,7.4,7.1
O=C(c1cc2sccc2n1Cc1ccccc1)N1CCN(c2nc3ccccc3s2)CC1,·,2570*,·,6.8,11.3,7.8
Cc1nc(N2CCN(S(=O)(=O)c3ccc(F)cc3)CC2)c2c(-c3cccs3)csc2n1,2853*,2641*,3173*,-1.5,0.1,-6.5
COc1cnn(-c2ccccc2)c(=O)c1N(C)C,·,1421,·,-4.4,25.8*,-4.7
COC(=O)c1ccc(NC(=S)Nc2ccc(O)cc2)cc1,1594,1580,2014,5.5,5.1,3.2
N#Cc1c(N)sc(=S)c2c1CCCC2,·,2023*,·,12.4,20.6,18.6
COc1cc(-c2nc3ccccn3c2/N=C/c2cccc(OC)c2O)ccc1O,1752,2175*,2128,7.3,8.0,17.2
C/C(=N\N=C1\NC(=O)CC(C(=O)O)S1)c1ccc(F)cc1 (stereo not drawn),1450,1531,2658*,15.9,2.5,-5.9
CC(C)(C)Nc1nc(SCC(=O)Nc2ccccc2)nc(N2CCOCC2)n1,1316,1524,1574,-0.3,-1.2,-1.6
NC(=O)c1c(NC(NC(=O)c2ccco2)C(=O)c2ccc(Cl)cc2)sc2c1CCCC2 (stereo not drawn),·,1408,·,4.0,3.4,8.0
Cc1ccccc1N=Cc1cc2c(cc1O)OC(N)=C(C#N)C2c1ccccc1 (stereo not drawn),1831,1668,2419*,13.5,2.6,9.3
COC(=O)c1ccccc1NC(=S)N(Cc1ccc2c(c1)OCO2)Cc1cc2ccc(OC)cc2[nH]c1=O,2123*,1721,1854,-4.7,-1.4,13.2
Cc1nc2ccccc2nc1OCC(=O)NCC(F)(F)F,1862,1705,2331*,3.8,1.1,4.8
CCOC(=O)Nc1cccc(NC(=O)c2ccccc2F)c1,1632,1470,2378*,8.6,3.3,8.9
O=C(NC(=S)Nc1ccccc1)c1ccc(Br)o1,1864,1845,1954,22.2*,4.7,7.8
O=S(=O)(Nc1cccc(C(F)(F)F)c1)c1cnc[nH]1,1615,1811,1838,4.9,0.8,34.9*
O=C(Cc1ccccc1[N+](=O)[O-])NCc1ccc2c(c1)OCO2,1639,1512,2325*,12.4,12.4,3.9
CCC(C)NC(=O)Cc1c(OC)ccc2cc(Br)ccc12 (stereo not drawn),1936,2014*,2168,18.9,7.9,13.6
Cc1cc(C)c2c(=O)[nH]c(SCC(=O)NCc3ccccc3)nc2n1,·,1619,·,-2.9,-2.6,-0.7
Cc1nc(N2CCCCC2)c2c(-c3cccs3)csc2n1,1885,1665,2176,11.1,10.3,4.1
CN(C)CCCN(C(=O)c1ccc2c(c1)CCCC2)c1nc2c(F)cccc2s1,1570,1385,1620,-0.3,-2.6,1.5
O=C(OC1CCCCC1)c1ccc2c(c1)C1C=CCC1C(C(=O)O)N2 (stereo not drawn),1554,2020*,1642,3.8,5.4,19.2
CCOC(=O)c1[nH]c2ccc(C)cc2c1N,1835,1458,2128,3.3,5.8,10.5
COc1ccc(N2CCN(C(=O)c3ccc(Cn4c(=S)[nH]c5ccc(N6CCOCC6)cc5c4=O)cc3)CC2)cc1,1821,1719,1727,4.2,7.7,0.2
SMILES,SRC3 TRFRET art,SRC2 TRFRET art,SRC1 TRFRET art,PPARg SRC1 recr,PPARg SRC-3 ag,PPARg SRC2 recr
CCOc1ccc(CCNC(=O)CSc2nn(-c3ccc(C)c(Cl)c3)c(=S)s2)cc1OCC,1533,1407,2577*,29.9*,0.9,3.2
O=C(Nc1ccc2oc(-c3ccc4ccccc4c3)nc2c1)c1ccc2c(c1)OCCO2,·,1469,·,27.1*,7.4,6.9
CC1Cc2ccccc2N1C(=O)CSc1nnc(-c2ccccc2)c(-c2ccccc2)n1 (stereo not drawn),·,3425*,·,-2.7,2.4,0.3
CCOC(=O)C1CCN(CCC(=O)Nc2ccc(C)c(C)c2)CC1,1352,1537,2091,21.6*,2.7,-3.3
OCC1(Cc2ccc(Cl)cc2)CCN(Cc2ccc3nsnc3c2)CC1,2045,1895,2393*,18.1,14.2,19.6
CN(C)c1ccc(N=C/C=C2\N(C)c3ccccc3C2(C)C)cc1,·,1577,·,2.7,27.9*,8.1
CC(C(=O)NCCN1CCOCC1)(c1ccccc1)c1ccccc1,1655,1771,1837,7.3,-0.2,-0.2
O=C(CSc1nnc(C2CC2)n1-c1ccccc1)NCCc1ccc(F)cc1,·,2046*,·,0.2,12.4,22.5*
O=C1C(=O)c2ccc(-c3ccccc3)cc2-c2ccccc21,·,1525,·,0.8,-3.2,-2.6
Cn1c(=O)cc(OCCCC(=O)N2CCCCC2)c2ccccc21,·,1780,·,2.3,10.6,17.7
O=C(CC1C(=O)NCCN1C/C=C/c1ccccc1)NCCc1cccnc1 (stereo not drawn),1753,1531,1730,0.8,-1.1,1.8
COc1ccc(N(CC(=O)Nc2nccs2)S(=O)(=O)c2c(C)nn(C)c2C)cc1,·,1463,·,-1.2,-5.8,-5.0
O=C1OCCN1C(=O)[C@H]1[C@H](c2ccc(Cl)cc2)C(c2cccc(Cl)c2)=NN1c1ccccc1,2817*,2617*,3296*,10.7,7.8,16.1
O=C(Nc1cccc(S(=O)(=O)NC2=NCCCCC2)c1)c1cc(-c2ccc(Cl)cc2)nc2ccccc12,2132*,1927,2062,0.4,4.0,9.0
CCOc1cc(CNc2ccc(N3CCCCC3)cc2)cc(Br)c1OCC(=O)NC(C)(C)C,1695,1719,2032,-0.4,4.1,4.7
O=C(CCN1C(=O)c2ccccc2C1=O)Nc1ccc(-c2nc3ccccc3o2)cc1,·,1271,·,19.3*,-15.2,-3.9
Cc1ccc(C(=O)NNC(=O)c2cccnc2SCc2cccc([N+](=O)[O-])c2)cc1,1920,1714,1779,10.2,2.6,2.6
O=C(C1=C[C@@H](c2ccc(C(F)(F)F)cc2)C[C@@H](OCc2ccc(CO)cc2)O1)N1CCOCC1,1614,1870,1750,7.4,0.8,23.9*
S=C(NCc1ccc2c(c1)OCO2)Nc1ccc(-c2nc3ccccc3[nH]2)cc1,1431,1662,1810,0.2,3.9,14.5
O=C(O)C1CCC(Cn2c(SCc3cc(=O)n4cc(Br)ccc4n3)nc3ccsc3c2=O)CC1 (stereo not drawn),2459*,1816,2198,10.9,14.2,5.5
O=C(Nc1nc(-c2nc3ccccc3s2)cs1)c1ccc(S(=O)(=O)N2CCOCC2)cc1,·,1954,·,0.6,-2.5,8.5
COCCCNc1nnc(Cc2ccccc2)c2ccccc12,1742,1694,1985,6.3,2.4,3.1
Cn1ncc([N+](=O)[O-])c1C(=O)N/N=C/c1ccc(F)cc1,1850,1691,1712,20.9*,4.4,7.9
O=C(CSc1nnc(-c2ccc(S(=O)(=O)N3CCOCC3)cc2)o1)c1ccccc1F,·,1586,·,3.2,-1.6,0.7
Cc1cc(NC(=O)CSc2nc(-c3ccco3)cc(C(F)(F)F)n2)n(-c2ccccc2)n1,·,1478,·,4.5,5.1,3.7
c1ccc2[nH]c3cc4ncnc4cc3nc2c1,1699,1543,1830,21.8*,14.7,8.1
CC(=O)NS(=O)(=O)c1ccc(N=NN2CCOCC2)cc1,1426,1362,1656,2.2,-1.9,-2.7
